Compound activity deposited in PubChem by National Center for Advancing Translational Sciences (NCATS).
Sm TGR block: S. mansoni TGR enzyme inhibition | Q962Y6 | purified TGR, DTNB reduction, TNB absorbance 405 nm | Potency, µM (titrated, usually from 114 µM), for the others: at the top dose activity change, negative = inhibition, actives largely listed as inhibitors | 360,000 compounds, 3% hits | AID 485364; further: potency means the concentration at half of the fitted maximal effect; on the % scale 0 is the no-effect control and ±100 the full control effect; nearly all actives have a fitted effect of over 60% in size
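First, TGR (20 nM dispensed) and NADPH were mixed with compound. Second, a 15 min room-temperature incubation followed. Third, further NADPH and then DTNB were added to start the reaction. Finally, TNB absorbance was monitored kinetically.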
Pf growth 96h: inhibits malaria parasite growth, 96 h; P. falciparum luciferase reporter growth, 96 h; Potency, µM (titrated, usually from 28.7 µM), inactives show at the highest dose activity change, negative = inhibition, hits mostly inhibitors; 320,000 compounds, 6.9% hits; AID 504834; further: potency means the concentration at half of the fitted maximal effect; on the % scale 0 is the no-effect control and ±100 the full control effect
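P. falciparum expressing integrated firefly luciferase grown in erythrocytes (2% hematocrit, 0.05% parasitemia final) with compounds for 96 hours at 37 C, 5% CO2. Growth inhibition read as loss of luminescence after adding luciferase detection reagent.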
HCMV inh: human cytomegalovirus inhibition; HFF cells, HCMV-luciferase reporter, 72 h; hits give low values; activity change, negative = inhibition, % at 57.5 µM; 410,000 compounds, 4.5% hits; in the data active means activity change below about -60%; inconclusive means no clear call, values can overlap the other calls; inactive means above about -39%; further: on the % scale 0 is the no-effect control and ±100 the full control effect
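Human foreskin fibroblasts infected with luciferase-reporter HCMV at MOI 1 PFU/cell, compounds at two doses. Luciferase measured 72 h post infection; normalized to buffer-only basal and Salinomycin (10uM) controls.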
HCV inhibitor: inhibitors of hepatitis C virus infection | Huh7.5.1 HCVcc-Cre infection, luciferase reporter, 44 h | Potency, µM (top dose mostly 41.8 µM), without a hit: top-dose activity change, negative = inhibition, usual class: inhibitors | 340,000 compounds, 3.4% hits | AID 651820; further: potency means the concentration at half of the fitted maximal effect; on the % scale 0 is the no-effect control and ±100 the full control effect
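A cell-based infection assay in which seeded cells (1,000 per well) receive test compound after 4 h, are inoculated with HCVcc-Cre at approximately 0.5 moi, and are incubated 44 h before luminescence detection.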
Pf growth 48h: P. falciparum growth inhibition at 48 hours (one generation). P. falciparum luciferase growth in erythrocytes, 48 h. Potency, µM (doses to about 28.7 µM), for the others: top-dose activity change, negative = inhibition, most hits filed as inhibitors. 310,000 compounds, 5.9% hits. AID 504832; further: potency means the concentration at half of the fitted maximal effect; on the % scale 0 is the no-effect control and ±100 the full control effect
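Parasite viability was followed by luminescence of a genomically integrated firefly luciferase. Cultures held 0.1% parasitemia at 2% hematocrit (final), incubated under 5% CO2 at 37 C.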
SARS PLpro yeast: blocks SARS-CoV papain-like protease in a yeast assay; Potency, µM (doses to about 32.9 µM), for the others: at the highest dose activity, positive = growth rescue, hits mostly activators; S. cerevisiae expressing SARS-CoV PLpro, growth rescue; 330,000 compounds, 0.19% hits; calls by dose curve; further: potency means the concentration at half of the fitted maximal effect; 0% is about no effect; nearly all actives have a fitted effect of over 55% in size
* = called active by the depositor; ! = not confirmed by another sample; [ ] = another dose, or the depositor's remark. This is a sample that favours compounds with a hit; in the whole collection about 15% have one here. Unless noted, the call rests on the fitted dose curve; in most records, active means well fitted curve in the direction sought with a large enough effect; inconclusive means small, poorly fitted or top-dose-only effect, or another doubt; inactive means no such curve, though single readings can be large; an effect the other way counts as inactive or inconclusive.

For CCC(=O)Nc1cc2nn(-c3ccc(C)cc3)nc2cc1C the results were Sm TGR block -2%, Pf growth 96h inconclusive, HCMV inh -66*!, HCV inhibitor 2%, Pf growth 48h inactive and SARS PLpro yeast 1%.
For CNC(=O)c1c(O)c2cccc3c2n(c1=O)CCC3 the results were Sm TGR block 0%, Pf growth 96h 89%, HCMV inh -98*, HCV inhibitor inconclusive, Pf growth 48h 22% and SARS PLpro yeast -11%.
For COc1ccccc1OCCNC(=O)c1ccc(NC(=O)CC2SC(N3CCCC3)=NC2=O)cc1 (configuration not stated) the results were HCMV inh -4 and HCV inhibitor -11%.
`CC1(C)CC(=O)C(C=Nc2ccccc2)=C(O)C1` gave Sm TGR block -9%, Pf growth 96h 2%, HCMV inh 16, HCV inhibitor -7%, Pf growth 48h 25% and SARS PLpro yeast 8%.
O=C(Cc1ccc(Br)cc1)NC1CCSC1=O (configuration not stated) was read as Sm TGR block -7%, Pf growth 96h 0%, HCMV inh -28, HCV inhibitor 9%, Pf growth 48h 13% and SARS PLpro yeast -2%.
Screening CC(/C=N/n1c(-c2cccnc2)n[nH]c1=S)=C\c1ccccc1 returned Sm TGR block 17%, Pf growth 96h 48%, HCMV inh -77*, HCV inhibitor 26%, Pf growth 48h 37% and SARS PLpro yeast -5%.
COc1ccc(CCNC(=O)c2ccc(Nc3nc4ccccc4n4nnnc34)cc2)cc1OC was read as Sm TGR block -10% and HCMV inh -114*.
For Cc1ccc2c(C(=O)N3CCN(c4ccccc4)CC3)cc(-c3cccnc3)nc2c1C the results were Sm TGR block 7%, Pf growth 96h -16%, HCMV inh -9, HCV inhibitor inconclusive, Pf growth 48h 2.3µM* and SARS PLpro yeast 0%.
`COc1ccc(N(C)C(=O)CCS(=O)(=O)c2cccc3nonc23)c(OC)c1` gave Sm TGR block inconclusive, Pf growth 96h inconclusive, HCMV inh 14, HCV inhibitor 17%, Pf growth 48h 18% and SARS PLpro yeast 3%.
Screening O[C@@H]1CN(Cc2cccs2)[C@@H](c2ccccc2)C[C@H]1n1cc(C2CC2)nn1 returned HCMV inh 34.
CC(C)(C)OC(=O)[C@H](Cc1ccccc1)NC(=O)c1[nH]cnc1C(=O)N[C@@H](Cc1ccccc1)C(=O)OCc1ccccc1 was read as Sm TGR block 10%, Pf growth 96h inconclusive, HCMV inh 94, HCV inhibitor 7%, Pf growth 48h inconclusive and SARS PLpro yeast 4%.
Screening Cc1cc(C)c2oc(C(=O)Nc3ccc(S(=O)(=O)Nc4nccs4)cc3)cc(=O)c2c1 returned Sm TGR block 2%, Pf growth 96h inconclusive, HCMV inh -37, HCV inhibitor -5%, Pf growth 48h inconclusive and SARS PLpro yeast 1%.
CCc1cccc(CN2CCC(CNC(=O)Nc3ccc(Cl)cc3)CC2)c1 was read as Sm TGR block 20%, Pf growth 96h inconclusive, HCMV inh -27, HCV inhibitor 7%, Pf growth 48h 4.7µM* and SARS PLpro yeast 0%.
For CCOc1ccc(-c2nnc(SCC(=O)Nc3ccc4c(c3)c3ccccc3n4CC)n2N)cc1 the results were Sm TGR block 6%, Pf growth 96h inconclusive, HCMV inh -61*, HCV inhibitor 4µM*, Pf growth 48h -44% and SARS PLpro yeast -10%.
For CCOc1ccc(OCC)c(NC(=O)C2CCN(S(=O)(=O)c3cccc4nonc34)CC2)c1 the results were Sm TGR block 4%, Pf growth 96h 13µM*, HCMV inh -11, HCV inhibitor 20% and SARS PLpro yeast 5%.
For COc1ccc(N2C3=C(CC4=C2CC(C)(C)CC4=O)C(=O)CC(C)(C)C3)cc1 the results were Sm TGR block inconclusive, Pf growth 96h 13µM*, HCMV inh -99*, HCV inhibitor inconclusive, Pf growth 48h 9.3µM* and SARS PLpro yeast 1%.
Screening Cc1c(C(=O)NCc2ccc3c(c2)OCO3)oc2ccc(S(=O)(=O)N3CCCCC3)cc12 returned Sm TGR block 9%, Pf growth 96h inconclusive, HCMV inh inconclusive, HCV inhibitor inconclusive, Pf growth 48h 10µM* and SARS PLpro yeast 3%.
For CCCc1cc(C(=O)Nc2cc(Cl)ccc2O)no1 the results were Sm TGR block 0%, Pf growth 96h inconclusive, HCMV inh 89, HCV inhibitor -8%, Pf growth 48h inconclusive and SARS PLpro yeast -34%.
COC(=O)c1cc(C(=O)N2CCc3ccccc32)cc([N+](=O)[O-])c1 was read as Sm TGR block 15%, Pf growth 96h 0%, HCMV inh 41, HCV inhibitor 13%, Pf growth 48h -1% and SARS PLpro yeast -1%.
For COc1cc(OC)cc(C(=O)N[C@H](C(=O)OCC(=O)Nc2ccc(C)cc2C)C(C)C)c1 the results were Sm TGR block 0%, Pf growth 96h 4%, HCMV inh -90*, HCV inhibitor -7%, Pf growth 48h 19% and SARS PLpro yeast 11%.
Screening C=CCn1c(N/N=C/c2ccc(O)cc2)nc2ccccc2c1=O returned Sm TGR block 3%, Pf growth 96h 4%, HCMV inh -65*, HCV inhibitor -14%, Pf growth 48h 47% and SARS PLpro yeast -2%.
Screening Cc1ccccc1N1CC(C(=O)N2CCc3ccccc32)CC1=O (configuration not stated) returned Sm TGR block 6%, Pf growth 96h inconclusive, HCMV inh -4, HCV inhibitor -5%, Pf growth 48h 18% and SARS PLpro yeast -2%.
CCCCn1c(-c2csc3c2CCC(C)C3)n[nH]c1=S (configuration not stated) was read as Sm TGR block 1%, Pf growth 96h -33%, HCMV inh -61*, HCV inhibitor inconclusive, Pf growth 48h 0.93µM* and SARS PLpro yeast -31%.
For CCCCC(=O)Nc1ccc(NC(=O)c2ccc([N+](=O)[O-])cc2)cc1OC the results were Sm TGR block -3%, Pf growth 96h inconclusive, HCMV inh -1, HCV inhibitor inconclusive, Pf growth 48h 27% and SARS PLpro yeast 7%.
For CCOc1ccc(NC2OC(CO)C(O)C(O)C2O)c([N+](=O)[O-])c1 (configuration not stated) the results were Sm TGR block 3%, Pf growth 96h 5%, HCMV inh 25, HCV inhibitor 5%, Pf growth 48h 6% and SARS PLpro yeast 4%.
COc1ccc(NC(=O)Nc2nc(C(N)C3CCCCC3)cs2)cc1 (configuration not stated) was read as HCMV inh 2.
Screening CCC/C=C(\CCC)C(NC(=O)OCC(C)C)c1ccc(C(=O)OC)cc1 (configuration not stated) returned Sm TGR block 3%, Pf growth 96h inconclusive, HCMV inh 41, HCV inhibitor -16%[8.37 µM], Pf growth 48h inconclusive and SARS PLpro yeast -9%.
Screening O=C1C2C(c3ccccc3)C=CC(c3ccccc3)C2C(=O)N1c1ccncc1 (configuration not stated) returned Sm TGR block -17%, Pf growth 96h 14%, HCMV inh -19, HCV inhibitor 24%, Pf growth 48h -9% and SARS PLpro yeast -1%.
